According to ChEMBL document CHEMBL3988442, “University of Dundee, Small-Polar-MMV Screening Library” (2021):
The campaign covered roughly 48,000 compounds. About 13,000 (27%) showed an effect of 50% or more. This is one part of the list.

Each compound was assayed on Wolbachia pipientis (assay: Anti-Wolbachia Cell-Based Screen). Conditions: 5 µM.
Type: functional
Parameters: scale not given: in the data most compounds retested in dose-response had high values

Compound	Percent Effect
Cc1ncsc1-c1cc(C(=O)NCCO)ccn1	109.9%
COC(=O)c1oc(CNC(C)(C)CO)cc1C	5.82%
Cl.Cl.OC(CN1CCN(Cc2ccc(F)c(F)c2)CC1)C1CC1 (stereo unspecified)	-1.298%
CCOCC1CN(Cc2cnn(C)c2)Cc2nn(C)cc21.O=C(O)C(F)(F)F (stereo unspecified)	-12.04%
COCCC(=O)N1CCC2(CN(Cc3ccc(OC)c(F)c3)C2)C1	5.323%
CCn1c(C2CCN(C(=O)c3cc(C4CC4)on3)CC2)nn(C)c1=O	94.75%
CCCn1ncc(C(=O)NCc2n[nH]c3c2CCCCC3)c1C	-11.8%
O=c1[nH]nc(CNc2ncc(Br)cn2)[nH]1	1.625%
O=C(Nc1ccc(-n2cncn2)c(F)c1)C1CCN(C(=O)C2CC2)CC1	-16.72%
Cn1cncc1CN1CCC2(CC1)COCCN(S(C)(=O)=O)C2.O=C(O)C(F)(F)F	124.1%
CNc1nc(C)c(C(=O)N2CCC(C(O)Cc3ccccc3)CC2)s1 (stereo unspecified)	102.6%
COc1ccc(CN(CCC#N)CCN2CCOCC2)c(OC)c1	118.6%
Cc1nnc(CN2CCCC2c2ccc3c(c2)OCCO3)n1C (stereo unspecified)	15.49%
O=c1[nH]c(NCc2cccc(OC(F)F)c2)nc2c1CCNC2	-5.963%
O=C(c1c[nH]c(=O)[nH]1)N1CCCC2(CCC(=O)N(C3CCCC3)C2)C1 (stereo unspecified)	5.666%
Cc1cccc(C(C(=O)NCc2nc(-c3ncccn3)no2)N(C)C)c1 (stereo unspecified)	-6.766%
CN1CC(=O)N(c2cccnc2)Cc2c(NC3CC3)ncnc21	103.4%
COC(=O)c1cccc(C(=O)N2CCCCC2CCn2ccnc2C)c1 (stereo unspecified)	-0.7359%
COc1ccc(-n2ccc(C(=O)N(CCN(C)C)C(C)C)n2)cc1	158.8%
Cc1cccc(CN2CCCC(O)(CNCCc3c[nH]cn3)C2=O)c1 (stereo unspecified)	23.49%
Cc1c(Cl)ccc2ccc(NC(CO)CO)nc12	-19.83%
Cc1cc(CNC(=O)NCc2ccccc2N2CCOCC2)no1	-16.89%

Compound	Percent Effect
Cc1cc(C)n(C2CN(c3nc(N)nc4c3CCCC4)C2)n1	12.27%
Cc1noc(-c2ccc(N(C)Cc3cccnc3)nc2)n1	-25.91%
COc1cc2[nH]c(C(=O)O)cc2c(OC)c1C	98.44%
CC(=O)NCC1CCN(C(=O)c2csc(-c3ccc(C)cc3C)n2)CC1	-1.979%
Cc1nc2ccccc2c(=O)n1CCC(=O)N1CCNC(=O)C1	-8.423%
Cc1cc(N(C)Cc2c(C)noc2C)n2nc(C)c(C)c2n1	-2.032%
N#Cc1cccnc1NCc1cccc(C(=O)NCC2CCCCO2)c1 (stereo unspecified)	-17.65%
CC(C(=O)N1CCCC1)S(=O)(=O)Cc1nc(C(C)(C)C)no1 (stereo unspecified)	0.9098%
Cc1c(O)oc(-c2ccc(Br)cc2)nc1=O	-7.091%
CCc1cnc(C)nc1NCCN1CCCC(C(N)=O)C1 (stereo unspecified)	3.304%
CCn1cc(S(=O)(=O)NCC(OC)c2cccc(Cl)c2)cn1 (stereo unspecified)	-3.186%
CC(C)CC(=O)N1CC(=O)c2sc(NC3CCCCC3)nc2C1	104.9%
CCCn1ccnc1CN1C[C@@H](NC(C)=O)[C@H](c2ccc(OC)cc2)C1	-11.71%
CC(C)c1ncncc1C(=O)NCCN1CCCS1(=O)=O	-1.199%
Cn1ccc(C(=O)N2CCC(c3cc(CCO)n(C)n3)C2)n1 (stereo unspecified)	79.61%
CCc1nnc2n1CCN(Cc1csc(-c3ccsc3)n1)C2	-5.09%
Cc1cc(NC(=O)NCC(c2ccsc2)N(C)C)n(C)n1 (stereo unspecified)	-2.678%
COC(=O)c1cccn1C1CCN(C(=O)c2cc(C)ccc2O)CC1	-6.759%
CNc1nc(CNC(=O)Nc2cccc(F)c2)cs1	-0.1987%
CC(C)c1noc(CCC(=O)NCC2CCOC2)n1 (stereo unspecified)	7.119%
Cc1nc(C)c(CN2CCOC[C@H](Oc3ccc(S(C)(=O)=O)cc3)C2)s1	-11.23%
Cc1ncc2c(n1)CN(CC(=O)N1CCc3sccc3C1)CC2	-8.865%

Compound	Percent Effect
Cc1cnc(CN2CCOC(Cn3nc(C)nc3C)C2)cn1 (stereo unspecified)	1.014%
CC(=O)Nc1nc(C2CCN(C(=O)c3ccncc3)CC2)cs1	108.8%
Cc1nccc(NCc2cncc3c2CCN(CCN(C)C)C3)n1	100%
Cc1nn(C)c(Cl)c1C1CCCN1C(=O)c1ccoc1C (stereo unspecified)	103.1%
CCOc1cccc2c1OCC(=O)N(c1ccc(N(C)C)cc1)C2	138.3%
O=C(CCc1ccc2c(c1)CCO2)Nc1nnn[nH]1	108.2%
Cn1[nH]c(C2CC2)c(-c2ccc3c(c2)OCO3)c1=N	-0.9629%
Cc1ccc(CN(C)C(=O)CN2CCc3ccccc3C2)o1	87.7%
CCC(CNC(=O)c1ccc(=O)[nH]n1)N1CCc2ccccc2C1 (stereo unspecified)	-13.41%
CCS(=O)(=O)N(C)C1CCN(C(=O)c2ccc(Cl)cc2)CC1	-4.195%
Cc1nc(NCc2ccc(C)o2)cc(C(=O)N2CCOCC2)n1	-3.993%
COCC1CCCCN1Cc1nc(-c2ccoc2)oc1C (stereo unspecified)	2.327%
CSC(C)(C)CNC(=O)NC1CCN(C)CC1	-3.442%
Cc1cc(Nc2ccc(F)cn2)cc(C2CCCN2)n1 (stereo unspecified)	111.9%
O=C(O)C(F)(F)F.O=C(c1ccc(F)cc1)N1CCC2(CC1)CC(N1CCOCC1)C2	98.46%
Cc1cc(C(=O)N2CCN(c3nc4ccccc4s3)CC2)no1	133.9%
Cc1ccc(C)c2c(C)c(C(=O)NCCC(=O)N3CCOCC3)oc12	9.055%
COc1ccc(CN2CCN(C(C)=O)CC2)cc1SC(F)(F)F	-8.503%
Cc1nc2cc(OCc3nc(C(=O)NC(CO)CO)co3)ccc2s1	-12.2%
CN[C@@H](CO)C(=O)NCc1cc2n(n1)CCCN(C1CCCCC1)C2	120.8%
COC[C@H](C)Nc1cc(C)c2ccc(SC)cc2n1	11.13%
O=C(CSc1ncccn1)N1C[C@H]2CC[C@@H]1CN(Cc1ccncc1)C2	-5.142%

Compound	Percent Effect
CCc1nc(CN2CCCN(C(=O)c3cc(C)on3)CC2)cs1	-3.396%
COc1ccc(CN(CC2CCCO2)c2nc3c(s2)c(C)nn3C)cc1 (stereo unspecified)	-25.43%
O=C(CCNc1ncccn1)NCCOc1ccc2c(c1)CCC2	1.956%
CC(=O)NC1CCCN(C(=O)NCc2cccnc2-n2cccn2)C1 (stereo unspecified)	-5.614%
COc1cc(-c2n[nH]c(CCN)n2)cc(OC)c1OC	136.2%
CN(CC(=O)N(C)C1CC1)C1CCN(c2ccc(Cl)cc2)CC1	-1.318%
CS(=O)(=O)c1ccc(C(O)CN2CCC(c3ccn[nH]3)CC2)cc1 (stereo unspecified)	-3.645%
CCOc1cccc2c1OCC(=O)N(c1ccc3c(c1)OCCO3)C2	123.7%
Cc1cnn(CCNCc2cc(-c3ccccc3)no2)c1	2.44%
CSCCC(C)NC(=O)CCN1C(=O)CCc2cc(F)ccc21 (stereo unspecified)	2.729%
Cc1cnn(CCC(=O)N2CCN(c3ccc(C#N)cn3)CC2)c1	122.4%
CC(C)COC(C)C(=O)NCc1cc(F)cc(F)c1 (stereo unspecified)	-4.135%
O=C(c1c2c(NCC3CC3)ncnc2n2ccccc12)N1CCOCC1	2.912%
C[C@H]1C[C@@H]2CCN(C(=O)c3ccncn3)C[C@H]2O1	15.39%
COC[C@@]12CCO[C@@H]1CCN(Cc1ccccc1F)C2.O=C(O)C(F)(F)F	-5.713%
Cc1cc(C)n(CC2CCCN2C(=O)c2nccc3ccccc23)n1 (stereo unspecified)	117.1%
CCCc1noc(CNc2cc(C[S+](C)[O-])ccc2Cl)n1 (stereo unspecified)	-7.446%
Cc1cccc(CN2CC3(CCN(C(=O)C4CC4)CC3)OCC2=O)n1	113.2%
CCc1nc(Cn2nc(C3CCNCC3)n(-c3ccccc3)c2=O)cs1	10.87%
CC(C)C(C#N)N1CCN(Cc2nccn2CC(F)(F)F)CC1 (stereo unspecified)	-1.445%
CN(C)c1cc(C(=O)NC2(c3cccc(F)c3)CCOCC2)ccn1	-10.5%
O=C(c1ccco1)N1CCC(CSCc2ccco2)CC1	-5.267%

Compound	Percent Effect
Cc1nn(C)c2c(N3CCN(C(=O)c4ccccc4)CC3)ncnc12	3.277%
CC(C)(NCc1ccc(C#N)cc1)c1ccc2c(c1)OCO2	0.339%
O=C1Nc2ccccc2C12CCCN(Cc1ccc3c(c1)OCCO3)C2 (stereo unspecified)	-17.7%
O=C(O)C(F)(F)F.c1cncc(N2CCOCC3(CCCN(c4nncs4)C3)C2)c1 (stereo unspecified)	-4.249%
COCC(=O)N1CCN(Cn2nc(C)c(Br)c2C)CC1	100.8%
COCCNC(=O)[C@H]1C[C@H]2OCC[C@H]2N(Cc2ccoc2)C1.O=C(O)C(F)(F)F	2.424%
O=C(c1cccnc1-n1cccn1)N1CCN(CC2CC2)CC1	-16.04%
O=C(O)C(F)(F)F.O=S(=O)(C1CC1)N1CC[C@H]2OCC[C@@]2(COc2ncccc2F)C1	-5.546%
CC1(C)CN(C(=O)c2ncc(F)cc2F)CCC1(O)CN1CCOCC1 (stereo unspecified)	-6.83%
CCCN1CCN(C(=O)c2cc3ccccc3cn2)[C@H]2CS(=O)(=O)C[C@H]21	0.5207%
CC(C)(C)c1noc(-c2nc3c([nH]2)CCCNC3=O)n1	2.046%
OCCN1CCC(Cc2nccs2)CC1	98.4%
Cc1cccc(CN(C)Cc2nc3c(cnn3C)c(=O)[nH]2)c1	-4.984%
CCc1[nH]ncc1C(=O)N1CCCC(n2ccnc2C(C)C)C1 (stereo unspecified)	-14.63%
Cn1cccc(NC(=O)N2CCC(Cc3ccccc3)C2)c1=O (stereo unspecified)	25.6%
Cc1c(C(=O)N2CCCC(O)(CN(C)C)CC2)c2cc(O)ccc2n1C (stereo unspecified)	-7.516%
CC(=O)N1CCN(C(=O)CCOc2ccc(C(C)C)cc2)CC1	-11.35%
CCSCCC(=O)NCCn1nc2ccccn2c1=O	-5.498%
